Hit rate of the full screen: of about 68,000 compounds, about 2,700 (4%) showed an effect of 50% or more. Shown is part of a subset that was picked to be rich in strong results.
What follows are molecules tested on Plasmodium berghei (assay: Screen against P. berghei liver stage (PbLuc), transformed with Luciferase, at 2uM). Conditions: tested at 2 uM.
Type: functional, HepG2

Row | Compound | INHIBITION
1 | O=S(=O)(CCNCc1cc(O)c2cc(F)ccc2n1)N1CCCC1 | -9.89%
2 | CC(C)NC(=O)N1C[C@@H]2C[C@H](C(=O)NCc3ccccc3)[C@H](C1)O2 | 36.17%
3 | Cc1nc(-c2ccccc2)sc1CNC1CCc2ncnn2C1 (stereo not given) | -21.39%
4 | CC(=O)N1CCN(Cc2ccc(F)cc2)CC2(CC(=O)N(C)C2)C1 (stereo not given) | 44.68%
5 | Cc1ccc(C(CC(=O)O)NC(=O)CCc2cccs2)cc1 (stereo not given) | -34.12%
6 | CC(C)NC(=O)N1CCc2onc(C(=O)NCCN(C)C)c2C1 | 42.62%
7 | Cn1cnnc1S(=O)(=O)C1CCN(S(=O)(=O)c2ccc(F)c(Cl)c2)CC1 | 60.09%
8 | Cc1cccc(OCCCNC(=O)NC(C)c2nncn2C)c1 (stereo not given) | -7.01%
9 | Cc1nc2ccccc2nc1CN1CCCC1c1c(C)nn(C)c1C (stereo not given) | 28.51%
10 | Cc1nnc2n1CCN(C(=O)CN1C(=O)CSc3ccccc31)C2 | -14.79%
11 | O=C(NCCNc1ncccn1)NCc1cccc(OC(F)F)c1 | -35.22%
12 | CCCc1n[nH]c(=O)n1Cc1ccc(OC)cc1 | -13.14%
13 | c1cc(CN2C[C@@H]3OCCN(CCN4CCCC4)[C@@H]3C2)co1 | 2.87%
14 | Cc1c(C(C)NCC2CCCC2)cnn1-c1ccc(F)cc1F (stereo not given) | 10.05%
15 | N[C@H]1c2ccccc2C[C@@H]1NC(=O)C1CCN(Cc2ccco2)CC1 | 22.88%
16 | CCCn1nc2c(cc1=O)CN(CC1CCCCO1)CC2 (stereo not given) | 28.72%
17 | CS(=O)(=O)Cc1nc(CN2CCCc3sccc3C2)cs1 | 38.67%
18 | COc1ccc(CCN2CC(n3nc(C)cc3C)C2)cc1 | 33.55%
19 | CC(=O)N1CCC(Cc2nccnc2-c2c(C)n[nH]c2C)C1 (stereo not given) | 26.14%
20 | Cn1nc(COc2cncnc2)c2c1CCN(Cc1ccco1)C2 | 8.36%
21 | CC(C)OCCCN(CC(=O)N1CCNCC1)C(=O)c1ccc(F)cc1 | -20.36%
22 | O=C(Cc1cccs1)NCC1(O)CCSC1 (stereo not given) | -2.22%

Row | Compound | INHIBITION
23 | COc1ccc2c(c1)sc(=NC(=O)CSCC(=O)Nc1nccs1)n2C | 54.16%
24 | Cc1cn(Cc2ccccc2)nc1N | 43.77%
25 | NCC1[C@H]2CN(Cc3ccccc3)C[C@@H]12 (stereo not given in full) | 55.7%
26 | Cc1cc2c(=O)n(CCSc3cnn[nH]3)cnc2s1 | 39.99%
27 | COCC(=O)N1CCn2c(CN3CCN(C)CC3)cnc2C1 | -11.88%
28 | CN(CC(=O)Nc1cccnc1)CC1CCCN1c1cccnn1 (stereo not given) | 45.48%
29 | Cc1noc(C)c1CN1C[C@@H](OCc2ccccn2)[C@H]2OCCC[C@H]21 | -44.88%
30 | Cc1nc(N2CCN(C)CC2)ncc1C(=O)N1CCCCCC1 | -15.75%
31 | CN(Cc1ccco1)[C@@H]1CN(Cc2ccncc2)C[C@@H]2CCCO[C@@H]21 | 60.93%
32 | CN1CCCN(C(=O)c2ccnn2-c2ccc3ccccn23)CC1 | -25.2%
33 | COC(=O)CCC(=O)NC1CCCc2cc(OC(F)F)ccc21 (stereo not given) | -41.81%
34 | CCC(C)c1csc(NC(=O)Cc2csc(-c3nnc[nH]3)n2)n1 (stereo not given) | -5.58%
35 | COc1ccc(CN(C)C(=O)Cc2c(C)nn(C)c2C)cc1F | 51.31%
36 | CCn1ccnc1CN1CCCN(C(=O)COC2CCCCC2)CC1 | -2.87%
37 | CC(=O)N1CCC2(CC1)CN(C(=O)c1cccc3[nH]ccc13)C2 | 57.92%
38 | O=C(c1c[nH]c(=O)c(Cl)c1)N1CCc2ccccc2C1 | -15.11%
39 | CCN(Cc1ccccc1)C(=O)CN1CCOC(Cn2cncn2)C1 (stereo not given) | 32.41%
40 | CCCN(Cc1ccc(C#N)cc1)Cc1nnsc1Cl | 20.14%
41 | COC[C@@]12CCC[C@@H]1CN(C(=O)Cc1ccco1)C2 | 53.08%
42 | CCN(Cc1cnn(CC)c1)C(=O)CN1C(=O)CCc2ccccc21 | 21%
43 | CCOCC(=O)N1C[C@@H](NC(C)=O)[C@H](c2ccc(OC)cc2)C1 | 20.15%
44 | COc1ccc(CNC(=O)NC2CCC(O)CC2)c(C(F)(F)F)c1 (stereo not given) | 24.83%

Row | Compound | INHIBITION
45 | CC(=O)N1CCN(Cc2nccs2)CC2(CC(=O)N(C)C2)C1 (stereo not given) | 26.01%
46 | COc1cc(CCC(=O)NC(C)C(=O)O)ccc1OCC(F)(F)F (stereo not given) | -16.42%
47 | Cn1cc(NC(=O)c2cc3c(s2)CCCC3)cn1 | -56.09%
48 | CC(C)N(CCO)C(=O)C1CCC(=O)N(CCc2ccc(Cl)cc2)C1 (stereo not given) | 17.2%
49 | Cc1cc(C(=O)N2CCn3cc(CN4CCOCC4)nc3C2)no1 | 22.68%
50 | Cc1cc(C2CCCN(S(=O)(=O)N(C)C)C2)ccn1 (stereo not given) | -5.34%
51 | CN1CCCN(C(=O)NCCNc2ncccn2)CC1 | -3.93%
52 | Cc1ccc(N2C[C@H]3CCN(Cc4ccncc4)C[C@H]3C2)nn1 | 16.63%
53 | Cc1ccc(CN2CC[C@@H]3[C@@H]2CCN3C(=O)Cc2cccs2)o1 | -45.36%
54 | COc1cc2nc3n(c(=O)c2cc1OC)CCN(C(=O)C1CCC1)CC3 | -50.24%
55 | CNC(=O)c1cccc(NCCOc2ccc(CC#N)cc2)c1C | 34.46%
56 | CC(Nc1cccc2c1OCCO2)C(=O)Nc1cccc(C#N)c1 (stereo not given) | 17.64%
57 | Cc1csc(C2CCCN(C(=O)Cn3ccccc3=O)C2)n1 (stereo not given) | 42.29%
58 | CCOc1ncccc1C(=O)NC1CC(=O)N(CC(F)(F)F)C1 (stereo not given) | -27.19%
59 | Cc1oc(NC(=O)C(C)N2CCN(CCO)CC2)c(C#N)c1C (stereo not given) | 51.08%
60 | COCC(c1cccc(C(F)(F)F)c1)N(C)C(=O)c1ccccn1 (stereo not given) | -9.61%
61 | COC(=O)c1cccc(S(=O)(=O)NC(=O)CC2CCCC2)c1 | -30.66%
62 | Cc1ccc(NC2CCN(C(=O)COCC3CC3)CC2)nn1 | 15.28%
63 | O=C(Cc1ccsc1)N1CCC(Cn2cc(CCO)nn2)CC1 | 12.57%
64 | CCOCCN1CCN(Cc2cccc(C(=O)N(C)C)c2)CC1CC (stereo not given) | 50.05%
65 | c1cnc(N2CCC3(CC2)CN(CC2CC2)c2ccccc23)nc1 | -59.24%
66 | CCN1CCC2(CCN(c3ncccn3)CC2)C1=O | 32.05%

Row | Compound | INHIBITION
67 | Cc1cnn(CCNCc2cccnc2)c1 | 0.9%
68 | CC(=O)N1CCCN(C(=O)c2ccc(=O)n(C)c2)c2ccccc21 | 28.18%
69 | Cn1c(CNc2c(F)cccc2-n2cccn2)cc(=O)n(C)c1=O | 32.14%
70 | CC1CCN(c2nc3cn(Cc4cccc(F)c4)c(=O)c-3c[nH]2)CC1 | 12.59%
71 | CCCc1cc(=O)[nH]c(SCc2ccccn2)n1 | 4.95%
72 | CCc1ccc(C(=O)Nc2cccc(CN3CCCC3C(N)=O)c2)cc1 (stereo not given) | 10.61%
73 | CCS(=O)(=O)N1Cc2ncn(CC3CC3)c2C(COC)C1 (stereo not given) | 26.19%
74 | Cc1ccn2ncc(C(=O)N3CCCC(c4noc(C)n4)C3)c2n1 (stereo not given) | 50.52%
75 | COCCN1CC[C@]2(CN(C(=O)c3ccc[nH]3)C[C@H]2C)C1=O | 16.21%
76 | COCCN1CCN(Cc2noc(C3CC3)n2)CC1C (stereo not given) | 53.03%
77 | c1cnc(N2CCC(c3csc(Nc4cnccn4)n3)CC2)nc1 | -41.06%
78 | CCOCC(=O)N1CCC(Oc2ccc(Cl)cn2)CC1 | -4.69%
79 | CS(=O)(=O)N1CCCCC12CCCN(Cc1nccs1)C2 (stereo not given) | -14.74%
80 | COc1cc(CN2CCCC2)ccc1Oc1ncccc1C(F)(F)F | 43.1%
81 | COCCN1CCC2(CC1)CC(c1cccnc1)C(=O)N2C (stereo not given) | 11.98%
82 | Cc1nn(C)c(N2CCOCC2)c1CNCc1ccc(CO)c(F)c1 | 63.05%
83 | CCc1nc(CCNC(=O)NC2CCSCC2)cs1 | 50.32%
84 | Cc1c(CN2CCCC(O)C2)[nH]c2ccc(F)cc12 (stereo not given) | -1.51%
85 | Cc1c(CCC(=O)N2CCCC2c2ccnc(N(C)C)c2)cnn1C (stereo not given) | 24.13%
86 | NC(=O)c1cccc2nc([C@H]3CCN(Cc4ccccn4)C3)[nH]c12 | 50.72%
87 | CCOCCOC(C)C(=O)NCc1cn2cc(Br)ccc2n1 (stereo not given) | -4.1%
88 | CC(Sc1nnc(C2CC2)n1CC(N)=O)c1ccc(Cl)cc1 (stereo not given) | -87.32%

Row | Compound | INHIBITION
89 | COc1cc(OC)cc(C(=O)NCCCNc2ncccn2)c1 | 57.75%
90 | CCNC(=O)[C@@H]1C[C@H](NC(=O)c2cc(=O)[nH]c3ccc(C)cc23)CN1C | 24.44%
91 | COc1cccc(-c2cc(C3CCCNC3)ccn2)c1 (stereo not given) | 17.29%
92 | CN1CCN(c2ncnc3c2CCN(C(=O)c2cccn2C)CC3)CC1 | -4.99%
93 | CCOCCN1CCN(Cc2cccc(C(=O)N(C)C)c2)CC1 | 10.62%
94 | Cc1ccc(S(=O)(=O)NC(C)C#N)cc1Br (stereo not given) | -29.94%
95 | COc1ccnc(CN2CCCC(CCc3ccc(F)cc3)C2)c1OC (stereo not given) | 58.03%
96 | Cc1cccc(CN2C[C@@H]3COC[C@]3(CNC(=O)c3ccccc3)C2)n1 | 59.04%
97 | CCC(C(=O)NC1CCCCC1)n1cccc(OC)c1=O (stereo not given) | -6.88%
98 | Cc1nnc(SCCC(=O)N(C)Cc2ccc(Cl)s2)[nH]1 | 55.36%
99 | Cc1ccc(NC2CCN(C(=O)Cc3c(C)noc3C)CC2)nn1 | -25.13%
100 | O=C1CO[C@@H]2CN(CC3CC3)C[C@H]2N1Cc1cccc(F)c1 | 52.81%
101 | Cc1csc(CN2CC[C@H]3C[C@H](c4nc(C)no4)O[C@@H]3C2)n1 | 18.32%
102 | Cn1c(C(=O)N2CC[C@@]3(O)CCCC[C@H]3C2)cc2ccccc21 | 5.04%
103 | CCOCCn1c(=O)[nH]c2cc(C(=O)N(C)Cc3nc(C)c[nH]3)ccc21 | 11.64%
104 | COc1ccc(NC(=O)C2CCCO2)cc1OCc1cccnc1 (stereo not given) | 61%
105 | CC(C)n1cnnc1CCNCc1cn(CCC(N)=O)c2ccccc12 | -9.3%
106 | Cc1cc(NC(=O)CN2CCCC2c2noc(C3CC3)n2)n(C)n1 (stereo not given) | -30.39%
107 | CCN(Cc1noc(C)n1)C(=O)C(c1ccc(C)cc1)N(C)C (stereo not given) | -0.28%
108 | Cc1nn(C)c(N2CCOCC2)c1CNCc1ccoc1C | 10.4%
109 | Cc1cn2nc(N3CCCC3C(=O)N3CCSCC3)sc2n1 (stereo not given) | 55.36%
110 | CN1CCN(CC2(O)CCCN(C(=O)Cc3cccc(O)c3)CC2)CC1 (stereo not given) | 12.6%
